Compound activity (PubChem BioAssay)
Jurkat NFkB inh = inhibitors of the PMA/ionomycin-induced NF-kB reporter in Jurkat cells. PMA/ionomycin-induced NF-kB luciferase reporter, luminescence. inhibition, % at 4 µM. 330,000 compounds, 0.53% hits; in the data active = inhibition above about 50%
KLF5 inhibitor = suppresses KLF5 promoter-driven expression; DLD-1 KLF5 promoter-luciferase reporter, luminescence; inhibition, % at 5 µM; 290,000 compounds, 0.23% hits;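 active = inhibition above a per-plate limit of that plate's mean compound inhibition plus 3 SD, cut at about 60% in these data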;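 note: higher means less KLF5 promoter-driven luciferase light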
TMEM16A act = activates or potentiates the mouse TMEM16A chloride channel. Q8BHY3. HEK293 TMEM16A/YFP-H148Q/I152L, iodide quench fluorescence; active compounds read low. B-score at 10 µM. 340,000 compounds, 0.3% hits. AID 623877;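 active = fluorescence-ratio B-score plate-corrected deviation score at least 3 library SD below zero, with starting fluorescence score within 5 deviations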;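 note: channel opened by trigger with iodide after compound preincubation; score built on the fluorescence ratio of max minus min over baseline; more negative score means more quench and so TMEM16A activation or potentiation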
aSyn UTR inh = MLPCN primary screen, SNCA 5' untranslated region; inhibition, % (tested at 7.5 µM); AID 1813; alpha-synuclein 5'UTR reporter, inhibitor activity; 300,000 compounds, 0.82% hits; in the data active = inhibition above about 60%;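 note: H4 neuroglioblastoma cells stably carrying SNCA 5'UTR luciferase fusion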
697 NFkB inh = lowers PMA/ionomycin-induced NF-kB signal in 697 B cells; 697 B-cell NF-kB luciferase reporter, 16 h; inhibition, % at 4 µM; AID 435022; 330,000 compounds, 0.33% hits; in the data active = inhibition above about 35%
ANO1 block = inhibitors of mouse TMEM16A calcium-activated chloride channel | HEK293 TMEM16A/YFP iodide influx fluorescence, ionomycin | Q8BHY3 | AID 588511 | normalized B-score (activity score, 25-100; higher = stronger inhibition) at 10 µM | 310,000 compounds, 1.2% hits;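 active = ratio plate-corrected score three or more library SD toward inhibition, starting fluorescence score within five deviations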;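 note: score derived from kinetic fluorescence span divided by baseline fluorescence per well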
Jurkat NFkB conf = lowers PMA/ionomycin-induced NF-kB signal in Jurkat cells. Jurkat NF-kB luciferase, 16 h. shares compounds with Jurkat NFkB inh. AID 435020. inhibition, % at 4 µM. 2,700 compounds, 27% hits;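 active = inhibition reaching about 45% at 4 µM in either replicate, limit read from the data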
697 NFkB conf = lowers PMA/ionomycin-induced NF-kB signal in 697 B cells | 697 B-cell NF-kB luciferase, 16 h | shares compounds with 697 NFkB inh | inhibition, % at 4 µM | 2,000 compounds, 35% hits | AID 449746; in the data active = inhibition mostly above about 28%, no sharp cut-off; inactive = mostly below about 22%
TMEM16A reconf = re-confirmation of mouse TMEM16A chloride channel inhibitors | shares compounds with ANO1 block | 2,300 compounds, 39% hits | inhibition, % at 10 µM | HEK293 TMEM16A/YFP-H148Q, iodide quench fluorescence; ionomycin added to raise cell calcium | AID 652189;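 active = mean duplicate percent inhibition, scaled so buffer wells are 0 and the reference blocker 100, over three buffer SD above buffer mean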
TMEM16A Ca cntr = counter-screen for TMEM16A inhibitors: effect on calcium mobilization | AID 652231 | calcium response (% of ionomycin), % at 10 µM | 2,300 compounds, 2% hits | shares compounds with ANO1 block | TMEM16A/YFP HEK293, Fluo4 calcium mobilization;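 active = duplicate-averaged calcium signal over 20% of the ionomycin maximum, relative to buffer baseline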;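 note: each well's signal is peak minus trough fluorescence divided by its pre-addition baseline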
Parental YFP cnt = counter-screen for TMEM16A inhibitors: effect in parental YFP-HEK293 cells; shares compounds with ANO1 block; iodide YFP quench, ionomycin; YFP ratio F(max-min)/F0 at 10 µM; 2,300 tested, under 10 active; AID 652233;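 active = yellow fluorescent protein signal ratio exceeding the buffer control mean by over 5 SD of those controls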;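 note: ratio is mean of duplicate wells from kinetic YFP trace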
ClC-1 inh = blocks the rat ClC-1 voltage-dependent chloride channel; shares compounds with ANO1 block; CHO ClC-1-YFP, iodide influx fluorescence quench; iodide control reads 0, buffer control 100; ratio percent, % at 10 µM; 2,300 tested, under 10 active; AID 652236;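 active = duplicate-mean ratio percent above the mean of iodide-only control wells, which defines zero, plus 5 of their SD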;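 note: higher percent means stronger block of ClC-1 iodide influx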
Target sequence (P35524 whole entry, looked up): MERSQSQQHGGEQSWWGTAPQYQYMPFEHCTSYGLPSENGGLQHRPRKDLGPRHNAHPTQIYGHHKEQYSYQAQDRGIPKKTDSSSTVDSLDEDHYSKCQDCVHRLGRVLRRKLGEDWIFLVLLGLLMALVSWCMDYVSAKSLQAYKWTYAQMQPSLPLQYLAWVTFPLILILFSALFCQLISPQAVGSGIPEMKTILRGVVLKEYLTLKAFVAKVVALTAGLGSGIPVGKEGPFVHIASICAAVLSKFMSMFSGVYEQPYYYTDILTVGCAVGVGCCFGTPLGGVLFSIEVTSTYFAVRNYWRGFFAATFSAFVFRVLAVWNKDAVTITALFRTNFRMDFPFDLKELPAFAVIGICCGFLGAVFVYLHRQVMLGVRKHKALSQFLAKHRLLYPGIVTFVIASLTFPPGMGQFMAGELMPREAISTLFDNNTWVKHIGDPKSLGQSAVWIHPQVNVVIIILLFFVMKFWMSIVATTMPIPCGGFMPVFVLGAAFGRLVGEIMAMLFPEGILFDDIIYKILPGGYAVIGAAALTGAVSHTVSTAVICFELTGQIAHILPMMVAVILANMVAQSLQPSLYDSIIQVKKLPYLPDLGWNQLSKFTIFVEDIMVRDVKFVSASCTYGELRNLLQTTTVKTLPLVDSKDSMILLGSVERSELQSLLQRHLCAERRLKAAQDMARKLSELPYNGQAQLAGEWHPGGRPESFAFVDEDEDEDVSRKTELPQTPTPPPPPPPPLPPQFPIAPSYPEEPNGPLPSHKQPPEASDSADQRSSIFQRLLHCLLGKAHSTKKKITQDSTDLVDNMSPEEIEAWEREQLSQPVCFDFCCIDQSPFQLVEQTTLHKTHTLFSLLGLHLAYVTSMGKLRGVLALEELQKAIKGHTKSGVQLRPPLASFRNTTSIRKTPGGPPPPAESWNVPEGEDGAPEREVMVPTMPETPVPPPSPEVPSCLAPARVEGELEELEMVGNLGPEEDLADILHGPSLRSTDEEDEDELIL
Large screens that a line does not name were inactive (follow-up assays come after a bar, where shown). Most compounds without a hit are left out; they make up all but 2.5% or so of the library.

CC(C)(C)c1ccc(C(=O)Nc2ccc(Oc3cccnc3)nc2)cc1	Jurkat NFkB inh 51.7, ANO1 block 100 | Jurkat NFkB conf inactive | TMEM16A reconf 31.0% | TMEM16A Ca cntr inactive | Parental YFP cnt inactive | ClC-1 inh inactive
Clc1ccc(NC2=NCCC2)cc1Cl	none | TMEM16A reconf inactive | TMEM16A Ca cntr inactive | Parental YFP cnt inactive | ClC-1 inh inactive
CCCn1cnnc1CNC(=O)C1CCC(=O)N(CCc2ccc(OC)cc2)C1 (configuration not stated)	none
Cn1nc(CC(=O)Nc2ccc(N3CCN(C(=O)OC(C)(C)C)CC3)cc2)c2ccccc2c1=O	Jurkat NFkB inh 55.2, aSyn UTR inh 77.4, 697 NFkB inh 46.3, ANO1 block 25 | Jurkat NFkB conf 53.0 | 697 NFkB conf inactive | TMEM16A reconf inactive | TMEM16A Ca cntr inactive | Parental YFP cnt inactive | ClC-1 inh inactive
COc1cc(/C=C2/C(=O)NN(c3ccc(F)cc3)C2=O)cc(Cl)c1O	none
O=C(CSc1nc2ccccc2[nH]1)Nc1ccc(N2CCOCC2)cc1	none
CCNC(=S)NNC(=O)c1ccccn1	none
CC(C)(C)C(=O)N/C(N)=N/c1nc2ccccc2o1	none | Jurkat NFkB conf inactive
COc1cccc(N2CCN(c3ncnc4c3cnn4-c3ccc(C)cc3C)CC2)c1	Jurkat NFkB inh 86.9, ANO1 block 100 | Jurkat NFkB conf 69.8 | TMEM16A reconf 32.0% | TMEM16A Ca cntr inactive | Parental YFP cnt inactive | ClC-1 inh inactive
Cc1ccc(-c2nc3ccc([N+](=O)[O-])cc3[nH]2)cc1	none | Jurkat NFkB conf inactive | 697 NFkB conf inactive
Cn1c(N)c(C(=O)CSc2nc(C3CC3)n(-c3ccccc3)n2)c(=O)[nH]c1=O	none (no result: KLF5 inhibitor, aSyn UTR inh, ANO1 block)
Cc1cc(N2CCC(C)CC2)nc(NCc2ccccc2)n1	Jurkat NFkB inh 53.3, ANO1 block 100 | Jurkat NFkB conf inactive | TMEM16A reconf inactive | TMEM16A Ca cntr inactive | Parental YFP cnt inactive | ClC-1 inh inactive
COc1ccc(N(C)C2=NS(=O)(=O)c3ccccc32)cc1	Jurkat NFkB inh 55.6, ANO1 block 100 | Jurkat NFkB conf inactive | TMEM16A reconf inactive | TMEM16A Ca cntr inactive | Parental YFP cnt inactive | ClC-1 inh inactive
Cc1cc(Cl)c(S(=O)(=O)N2CCCCCC2)cc1OCC(=O)NC1CCCCC1	Jurkat NFkB inh 65.4, 697 NFkB inh 75.0, ANO1 block 100 | Jurkat NFkB conf 71.2 | 697 NFkB conf 69.5 | TMEM16A reconf 24.0% | TMEM16A Ca cntr inactive | Parental YFP cnt inactive | ClC-1 inh inactive
Cn1nc(CC(=O)Nc2ccc3c(c2)OCCO3)c2ccccc2c1=O	Jurkat NFkB inh 52.5, 697 NFkB inh 42.8, ANO1 block 25 | Jurkat NFkB conf 66.2 | 697 NFkB conf 40.7 | TMEM16A reconf inactive | TMEM16A Ca cntr inactive | Parental YFP cnt inactive | ClC-1 inh inactive
CC1CN/C(=C\C(=O)c2ccc(Cl)cc2)C(=O)N1 (configuration not stated)	none | Jurkat NFkB conf inactive | 697 NFkB conf inactive
Cc1nn(C)c(C)c1CN(Cc1nc(CCC(C)C)no1)C(C)C	Jurkat NFkB inh 52.6, ANO1 block 25 | Jurkat NFkB conf 50.7 | TMEM16A reconf inactive | TMEM16A Ca cntr inactive | Parental YFP cnt inactive | ClC-1 inh inactive
Clc1ccc(OCCN2CCN(c3ncnc4sccc34)CC2)cc1	Jurkat NFkB inh 66.8, 697 NFkB inh 100.4, ANO1 block 100 | Jurkat NFkB conf 75.7 | 697 NFkB conf 96.3 | TMEM16A reconf 16.0% | TMEM16A Ca cntr inactive | Parental YFP cnt inactive | ClC-1 inh inactive
Cc1nc2ccccc2c2c1CC(C(C)(Cl)Br)O2 (configuration not stated)	Jurkat NFkB inh 55.5, ANO1 block 25 | Jurkat NFkB conf 56.1 | TMEM16A reconf 18.0% | TMEM16A Ca cntr inactive | Parental YFP cnt inactive | ClC-1 inh inactive
CCOc1ncccc1C(=O)Nc1nnc(C)s1	none
O=S(=O)(c1ccc2c(c1)OCCO2)N1CCN(c2ncnc3sccc23)CC1	Jurkat NFkB inh 51.5, ANO1 block 25 | Jurkat NFkB conf 54.0 | TMEM16A reconf 17.0% | TMEM16A Ca cntr inactive | Parental YFP cnt inactive | ClC-1 inh inactive
O=C(Nc1ccc2c(c1)CCC2)Nc1ccccc1F	none | Jurkat NFkB conf inactive | 697 NFkB conf inactive
CC(=O)Nc1ccc(NC(=O)CCC(=O)Oc2ccc(C)cc2)cc1	none
Cc1cc(/C=N/n2cnnc2)c(C)n1-c1ccc(OCc2ccc(Cl)cc2)cc1	Jurkat NFkB inh 52.0, ANO1 block 100 | Jurkat NFkB conf inactive | TMEM16A reconf 24.5% | TMEM16A Ca cntr inactive | Parental YFP cnt inactive | ClC-1 inh inactive
CCCN(CCC)c1ncnc2c1cnn2-c1ccc(OC)cc1	none | Jurkat NFkB conf inactive | 697 NFkB conf inactive
CCOC(OCC)P(=O)(c1ccccc1)c1ccccc1	none | TMEM16A reconf inactive | TMEM16A Ca cntr inactive | Parental YFP cnt inactive | ClC-1 inh inactive
CCCCNc1cc(C)nc(NCc2ccccc2)n1	Jurkat NFkB inh 70.0, ANO1 block 25 | Jurkat NFkB conf inactive | TMEM16A reconf 33.5% | TMEM16A Ca cntr 21.5% | Parental YFP cnt inactive | ClC-1 inh inactive
CCOC(=O)C1CCCN(S(=O)(=O)c2ccc(S(=O)(=O)N(CC)CC)cc2)C1 (configuration not stated)	Jurkat NFkB inh 59.7, 697 NFkB inh 43.2, ANO1 block 25 | Jurkat NFkB conf 62.2 | 697 NFkB conf 52.0 | TMEM16A reconf inactive | TMEM16A Ca cntr inactive | Parental YFP cnt inactive | ClC-1 inh inactive
CNC[C@@H](CC1CCCCC1)NC[C@H](CC(C)C)NCCc1cccc(C(F)(F)F)c1	Jurkat NFkB inh 86.1, aSyn UTR inh 122.0, ANO1 block 25 | Jurkat NFkB conf inactive | TMEM16A reconf inactive | TMEM16A Ca cntr inactive | Parental YFP cnt inactive | ClC-1 inh inactive
COc1ccc(-c2nnc(SCC(=O)c3cc(C)n(Cc4cccs4)c3C)o2)cc1	none
CSc1ccc(NC(=O)Nc2cc(C)ccn2)cc1	none | Jurkat NFkB conf inactive | 697 NFkB conf inactive
Cc1cc(N2CCOCC2)n2ncc(-c3ccccc3)c2n1	none | 697 NFkB conf inactive
COc1ccc(OC)c(CC(NC(C)=O)C(=O)NC2CCN(S(=O)(=O)c3ccc(NC(C)=O)cc3)CC2)c1 (configuration not stated)	none
NC(=O)c1cc([N+](=O)[O-])ccc1NCc1ccc(C(=O)O)cc1	none (no result: KLF5 inhibitor, aSyn UTR inh)
